Assay [1] has as its target Rap guanine nucleotide exchange factor 3 (Homo sapiens) (UniProt O95398). The assay is described as follows: Confirmatory qHTS for antagonist of cAMP-regulated guanine nucleotide exchange factor 3 (EPAC1) (AID 1645880). Also: nearly all actives have a fitted effect of over 55% in size. Also: potency is read from the fitted curve at half-maximal effect.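 As to activity, negative = inhibition: plate controls were DMSO only for no effect and full effect of the ATA control for full effect.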 The settings on record: EPAC1 Rap1B-BODIPY-GDP exchange, fluorescence; activity, negative = inhibition: at 115 µM (top of the series). In a few lines:
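Nucleotide exchange uses 100 nM EPAC1, 250 nM RAP1B-BODIPY-GDP and 50 uM GDP, with compounds in a concentration-titration series. After 5 min at room temperature, fluorescence (480 nm ex/540 nm em) is read every 5 min for 30 min. Data are normalized to control ATA and DMSO.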

Assay [2] addresses Rap guanine nucleotide exchange factor 4 (Homo sapiens) (UniProt Q8WZA2). Briefly: Confirmatory qHTS for agonist of cAMP-regulated guanine nucleotide exchange factor 4 (EPAC2) (AID 1645884).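 Also: nucleotide exchange releases bodipy-GDP from Rap1 and this lowers its fluorescence; nearly all actives have a fitted effect of over 65% in size.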 Also: potency is read from the fitted curve at half-maximal effect. As to activation: % is scaled to controls: 0 for no effect and ±100 for the full control effect. In general terms: qHTS replaces the single test concentration by a dilution series.
Assay [3] has the same target. Briefly: Confirmatory qHTS for antagonist of cAMP-regulated guanine nucleotide exchange factor 4 (EPAC2) (AID 1645885). Also: nearly all actives have a fitted effect of over 25% in size. Also: potency is read from the fitted curve at half-maximal effect. As to activity change, negative = inhibition: % is scaled to controls: 0 for no effect and ±100 for the full control effect.
For assay [4], the target named is Rap guanine nucleotide exchange factor 3 (Homo sapiens) (UniProt O95398). The assay is described as follows: Counterscreen qHTS for antagonist of cAMP-regulated guanine nucleotide exchange factor 3 (EPAC1) (AID 1645888).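 Also: fluorescence loss as bound BODIPY-GDP is released from Rap1B; % of control where 0% means no effect.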 In a few lines: (§1)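 Rap1B-BODIPY-GDP 250 nM + GDP 50 uM; cpds 7-pt, final 9.74 nM–152 uM (activator mode) or from 7.32 nM upwards (inhibitor mode); RT; FI 480/540 nm at 5 and 30 min, then ± cAMP, reread.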
Chain of Rap guanine nucleotide exchange factor 3 (Homo sapiens) (O95398 whole entry, looked up): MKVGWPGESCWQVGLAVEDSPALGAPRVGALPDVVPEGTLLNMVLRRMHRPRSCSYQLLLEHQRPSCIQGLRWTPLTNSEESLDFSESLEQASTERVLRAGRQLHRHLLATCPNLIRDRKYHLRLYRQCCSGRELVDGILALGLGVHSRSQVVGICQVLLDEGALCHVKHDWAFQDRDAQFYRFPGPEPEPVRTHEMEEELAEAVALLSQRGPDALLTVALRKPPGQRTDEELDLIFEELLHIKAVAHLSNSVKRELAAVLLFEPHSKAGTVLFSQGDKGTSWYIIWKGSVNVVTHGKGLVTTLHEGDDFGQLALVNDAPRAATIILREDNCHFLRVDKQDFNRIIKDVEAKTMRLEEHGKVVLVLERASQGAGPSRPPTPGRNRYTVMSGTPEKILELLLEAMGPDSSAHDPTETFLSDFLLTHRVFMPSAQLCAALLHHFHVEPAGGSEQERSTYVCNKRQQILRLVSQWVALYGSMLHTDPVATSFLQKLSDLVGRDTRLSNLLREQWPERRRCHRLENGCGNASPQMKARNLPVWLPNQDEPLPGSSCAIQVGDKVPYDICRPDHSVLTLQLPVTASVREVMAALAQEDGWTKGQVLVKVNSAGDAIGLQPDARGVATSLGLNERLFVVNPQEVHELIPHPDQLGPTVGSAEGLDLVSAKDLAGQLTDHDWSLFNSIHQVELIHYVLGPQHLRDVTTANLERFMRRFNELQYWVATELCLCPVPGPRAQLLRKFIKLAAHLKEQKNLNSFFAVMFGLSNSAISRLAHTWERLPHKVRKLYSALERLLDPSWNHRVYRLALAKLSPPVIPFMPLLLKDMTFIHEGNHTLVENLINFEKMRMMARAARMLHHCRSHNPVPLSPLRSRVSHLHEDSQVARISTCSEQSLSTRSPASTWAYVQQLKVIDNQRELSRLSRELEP

Assay [5] has the same target. The assay is described as follows: Counterscreen qHTS for agonist of cAMP-regulated guanine nucleotide exchange factor 3 (EPAC1) (AID 1645889). Also: nearly all actives have a fitted effect of over 40% in size. Also: potency is read from the fitted curve at half-maximal effect. As to activation: % of control where 0% means no effect. In a few lines:
as §1

Results filed as inconclusive are left out. Unmarked numbers belong to inactive results. The source made the active and inactive calls. Calls follow the shape of the dose curve; as a rule, active = well fitted curve in the direction sought with a large enough effect; inconclusive = small, poorly fitted or top-dose-only effect, or another doubt; inactive = no such curve, though single readings can be large; an effect the other way counts as inactive or inconclusive.

Chain of Rap guanine nucleotide exchange factor 4 (Homo sapiens) (Q8WZA2 whole entry, looked up): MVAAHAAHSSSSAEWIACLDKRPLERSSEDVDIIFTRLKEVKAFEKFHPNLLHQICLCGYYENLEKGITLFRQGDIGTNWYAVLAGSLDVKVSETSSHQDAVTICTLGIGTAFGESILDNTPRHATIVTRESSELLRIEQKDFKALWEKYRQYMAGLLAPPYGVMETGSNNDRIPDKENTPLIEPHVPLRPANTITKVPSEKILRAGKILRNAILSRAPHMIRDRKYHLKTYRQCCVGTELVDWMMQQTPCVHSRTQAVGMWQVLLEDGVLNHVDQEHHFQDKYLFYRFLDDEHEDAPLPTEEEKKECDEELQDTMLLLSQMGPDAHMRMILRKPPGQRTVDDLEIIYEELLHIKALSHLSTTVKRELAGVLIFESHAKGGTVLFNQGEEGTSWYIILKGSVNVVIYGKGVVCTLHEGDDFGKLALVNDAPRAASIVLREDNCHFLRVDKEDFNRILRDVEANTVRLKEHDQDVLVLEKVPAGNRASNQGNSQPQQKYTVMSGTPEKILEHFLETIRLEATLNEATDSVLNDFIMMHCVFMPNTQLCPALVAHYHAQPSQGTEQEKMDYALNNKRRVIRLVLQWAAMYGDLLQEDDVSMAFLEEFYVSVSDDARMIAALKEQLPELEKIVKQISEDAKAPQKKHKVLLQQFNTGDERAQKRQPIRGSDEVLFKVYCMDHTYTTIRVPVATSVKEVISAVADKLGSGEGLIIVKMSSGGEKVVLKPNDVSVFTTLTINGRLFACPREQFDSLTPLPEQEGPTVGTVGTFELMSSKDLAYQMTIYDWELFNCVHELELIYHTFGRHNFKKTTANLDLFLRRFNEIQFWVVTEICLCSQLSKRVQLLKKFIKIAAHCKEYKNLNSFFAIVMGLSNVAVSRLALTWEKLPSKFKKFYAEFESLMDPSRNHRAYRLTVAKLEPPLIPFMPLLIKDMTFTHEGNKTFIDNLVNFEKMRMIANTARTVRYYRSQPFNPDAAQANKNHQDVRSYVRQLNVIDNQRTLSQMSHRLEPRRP

Turning to `CN(C)c1ccc(C2C=C(c3ccc(Cl)cc3OC(F)F)Nc3ncnn32)cc1` (stereo not given), the Potency result in assay [1] and in assay [3] was “inactive” throughout. Moreover, in assay [2], the activation was 4.39% [at 17.1 µM, percent relative to cAMP agonist control]. Also, the activity change, negative = inhibition in assay [4] is -14.7% [at 30.8 µM].
Consider `CCN(C(=O)CN1CCN(c2ccccc2O)CC1)c1c(N)n(Cc2ccccc2)c(=O)[nH]c1=O`, for which the Potency result in assay [1], in assay [2], in assay [3] and in assay [4] was “inactive” in each case.
Take `CCOc1cc(/C=C2\CCCc3c2nc2ccccc2c3C(=O)O)ccc1OC`: the Potency entry in assay [1], in assay [3] and in assay [4] was “inactive” throughout. Moreover, the Potency in assay [2] is 112 µM (active).
On to `CN1CCc2c(sc(NC(=O)CSc3ccccc3)c2-c2nc3ccccc3s2)C1`, for which the Potency entry in assay [1], in assay [2], in assay [3] and in assay [4] was “inactive” throughout.
Take `O=C(c1cccs1)N(Cc1cccnc1)c1nc2c(Cl)cccc2s1`: the Potency entry in assay [1], in assay [2], in assay [3] and in assay [4] was “inactive” in each case.
With `COC(=O)c1cc2oc(C)cc2n1Cc1cc(C)ccc1C`, the Potency entry in assay [1], in assay [2], in assay [3] and in assay [4] was “inactive” each time.
In the case of `CC(C)(C)C1CCc2c(sc(NC(=O)CCC(=O)O)c2C(=O)Nc2ccccc2C(F)(F)F)C1` (stereo not given), in assay [1], the Potency was 42.6 µM (active). Besides, the Potency result in assay [2] and in assay [3] was “inactive” each time.
Take `Cc1ccc(S(=O)(=O)C2(C(=O)Nc3ccc(Br)cc3)CC2)cc1`: the Potency entry in assay [1] and in assay [3] was “inactive” each time. For the same compound, the activation in assay [2] is 6.34% [at 17.1 µM, percent relative to cAMP agonist control]. In addition, the activity change, negative = inhibition in assay [4] was -6.73% [at 30.8 µM].
Consider `COC(=O)c1cc(C(=O)c2ccc(Cl)cc2)n2c(=O)/c(=C\N(C)C)sc12`, for which the Potency entry in assay [1] and in assay [3] was “inactive” each time. The Potency in assay [2] is 100 µM (active).
Take `CCOc1ccc(CCN2C(=O)C(=O)N([C@@H](CC(C)C)CN3CCC[C@@H]3CN3C(=O)C(=O)NC[C@@H]3Cc3ccccc3)C[C@@H]2CC(C)C)cc1`: the Potency entry in assay [1], in assay [2] and in assay [4] was “inactive” throughout. Besides, in assay [3], the Potency was 0.0953 µM (active).
`CN(C)c1ccc(C(=O)/C=C/c2ccc(Br)cc2)cc1`: the Potency entry in assay [1], in assay [3] and in assay [4] was “inactive” in each case. Besides, the Potency in assay [2] was 112 µM (active).
Consider `O=C(N/N=C/c1cc(Cl)cc([N+](=O)[O-])c1O)NC12CC3CC(CC(C3)C1)C2`, for which, in assay [1], the Potency was 10.7 µM (active). Also, the Potency entry in assay [2], in assay [3] and in assay [4] was “inactive” throughout.
On to `COC(=O)C1=CC(C(=O)c2cccs2)=NN(c2ccc(OC)cc2)C1C(=O)OC` (stereo not given), for which the Potency result in assay [1] and in assay [3] was “inactive” each time. Moreover, the activation in assay [2] is 9.11% [at 17.1 µM, percent relative to cAMP agonist control]. In addition, the activity change, negative = inhibition in assay [4] is -26% [at 30.8 µM].
In the case of `O=C(COc1cccc(OC(F)F)c1)Nc1ccc(SC(F)F)cc1`, the Potency entry in assay [1] and in assay [3] was “inactive” throughout. Besides, in assay [2], the activation was 9.08% [at 17.1 µM, percent relative to cAMP agonist control]. For the same compound, the activity change, negative = inhibition in assay [4] was 8.28% [at 30.8 µM].
Consider `COC(=O)c1ccc2nc(-c3ccccc3)c(Cc3cccc(F)c3)n2c1`, for which the Potency result in assay [1] and in assay [3] was “inactive” in each case. Besides, in assay [2], the activation was 4.96% [at 17.1 µM, percent relative to cAMP agonist control]. The activity change, negative = inhibition in assay [4] was 10% [at 30.8 µM].
As for `Cc1cccc(-n2c(N)c(-c3nc4ccccc4n3C)c3nc4ccccc4nc32)c1`, the Potency result in assay [1] and in assay [3] was “inactive” throughout. In addition, the activation in assay [2] was 17.4% [at 17.1 µM, percent relative to cAMP agonist control]. Moreover, the activity change, negative = inhibition in assay [4] is -16.7% [at 30.8 µM].
Consider `COC(=O)c1c(NC(=O)c2ccc(S(=O)(=O)N(C)C3CCCCC3)cc2)sc2c1CCN(C)C2`, for which the Potency result in assay [1], in assay [2], in assay [3] and in assay [4] was “inactive” each time. The Potency in assay [5] was 89.1 µM (active).
Regarding `CCOC(=O)N1CCc2c(sc3c2c(=O)n(-c2ccc(F)cc2)c(=O)n3CC(=O)c2ccc(Cl)cc2)C1`, the Potency entry in assay [1], in assay [2], in assay [3] and in assay [4] was “inactive” each time.
As to `CNC(=O)N(C1=NCC(C)(C)S1)c1ccc(F)c(Cl)c1`, the Potency result in assay [1], in assay [2], in assay [3] and in assay [4] was “inactive” throughout.
As for `O=C1/C(=C/C=C/c2ccccc2)Oc2c1ccc(O)c2CN1CCN(CCO)CC1`, the Potency entry in assay [1] and in assay [3] was “inactive” in each case. Besides, the activation in assay [2] was 17.5% [at 17.1 µM, percent relative to cAMP agonist control]. Moreover, in assay [4], the activity change, negative = inhibition is 31.1% [at 30.8 µM].
Turning to `O=C(c1ccco1)N1CCN(c2cc(=O)n(C3CCCCC3)c(=O)[nH]2)CC1`, the Potency result in assay [1], in assay [2], in assay [3], in assay [4] and in assay [5] was “inactive” each time.
For the compound `COc1ccc(N=Cc2c(O)ccc3ccccc23)cc1`, the Potency result in assay [1] and in assay [3] was “inactive” throughout. In addition, in assay [2], the activation is 6.9% [at 17.1 µM, percent relative to cAMP agonist control]. Also, in assay [4], the activity change, negative = inhibition is 17.7% [at 30.8 µM].
Take `CCOc1cc(/C=N/NC(=O)c2ccc(-c3csc(Nc4ccc(C)cc4)n3)cc2)ccc1OCC(=O)O`: the Potency in assay [1] is 23.9 µM (active). Moreover, the Potency result in assay [2], in assay [3] and in assay [4] was “inactive” in each case.
Turning to `Nc1c(C(=O)C2CC2)sc2nc(-c3cccs3)cc(C(F)(F)F)c12`, the Potency result in assay [1] and in assay [4] was “inactive” throughout. In addition, the Potency was 100 µM (active) in assay [2] and 75.7 µM (active) in assay [3].
On to `COc1ccccc1C(=O)NNC(=O)CCCN1C(=O)/C(=C/c2cccs2)SC1=S`, for which the Potency result in assay [1] and in assay [3] was “inactive” each time. In addition, the activation in assay [2] was 1.7% [at 17.1 µM, percent relative to cAMP agonist control]. Further, the activity change, negative = inhibition in assay [4] is 10.7% [at 30.8 µM].

The values above are taken from PubChem BioAssay (NCATS).
